The source of these data is PubChem BioAssay AID463173 (ICCB-Longwood Screening Facility, Harvard Medical School, 2010).

In all, about 52,000 compounds went through this assay and about 1,700 (3.3%) were called active. This is one part of a sample in which actives are shown more often than they occur. Rule as the data show it: active = survival mostly below about 52% (no sharp cut-off); inactive = mostly above about 56%.

This assay concerns Wild type. In words: growth inhibition of S. aureus wild type versus tarO mutant, primary screen, teichoic acid synthesis inhibitors, RN4220, OD600 (AID 463173). Conditions: S. aureus RN4220 wild type/DeltatarO growth, OD600, 18 h, hits give low values, screened at 18.75 µg/mL (by protocol).
Regarding `COc1ccc(OCC(=O)NCCO)cc1`, the survival was 116% (inactive).

`COc1ccc(C2c3c(n(C)c4ccccc34)C(=O)N2CC(=O)Nc2ccccc2Cl)cc1` (centres undefined): the survival is 135% (inactive).

As to `CCOC(=O)c1cnc2cc(C(F)(F)F)ccc2c1Nc1ccc(F)cc1F`, the survival was -12% (active).

Take `COc1cccc(CNC(=O)CN2C(=O)COc3ccc(S(=O)(=O)Nc4ccccc4)cc32)c1`: the survival was 73% (inactive).

With `O=C(CSc1nnc(-c2ccncc2)n1-c1ccccc1)Nc1ccc(F)cc1`, the survival is 72% (inactive).

With `COc1cc2nc(SCC(=O)Nc3c(C)cc(C)cc3C)n3nc(CCn4c(C)nc5ccccc54)nc3c2cc1OC`, the survival was 91% (inactive).

`CCc1cccc(CC)c1NC(=O)C(CC)n1nc(C)n2c(cc3cc(C)ccc32)c1=O` (centres undefined): the survival is 73% (inactive).

Take `CCOc1ccc(CNC(=O)CS(=O)(=O)c2cccc3nsnc23)cc1`: the survival was 126% (inactive).

As for `COc1cccc(/C=N/NC(=O)COc2c(C)cccc2C)c1O`, the survival is 113% (inactive).

For `COc1ccccc1CNC(=O)c1cc2c(-c3ccc(Cl)cc3)nn(C)c2s1`, the survival is 151% (inactive).

In the case of `O=C(Nc1ccccc1F)C(Cc1ccccc1)N1Cc2ccccc2C1=O` (centres undefined), the survival was 75% (inactive).

With `CCN(c1ccccc1)S(=O)(=O)c1ccc(-c2cc(C)no2)s1`, the survival is 159% (inactive).

On to `Fc1cccc(CSc2nc(NCCc3ccccc3)c3ccccc3n2)c1`, for which the survival is -3% (active).

With `COc1cc(NC(=O)C(CCS(C)(=O)=O)N2Cc3ccccc3C2=O)cc(OC)c1OC` (centres undefined), the survival is 14% (active).

For `CCOC(=O)c1ccc(Nc2nc3nonc3nc2NCc2ccco2)cc1`, the survival is 35% (inactive).

As to `Cc1cc2n(n1)C(c1cc(C(C)(C)C)c(O)cc1O)Nc1ccccc1-2` (centres undefined), the survival is 115% (inactive).

As to `O=C1CCSc2ccc(S(=O)(=O)Nc3cccc(C(F)(F)F)c3)cc2N1`, the survival is -4% (active).

`Cc1nc2ccccc2c(=O)n1-c1ccc(NC(=O)c2cccc([N+](=O)[O-])c2)cc1`: the survival was 59% (inactive).

Consider `CCOc1ccc(-c2nn(-c3ccc(F)cc3)c3c2cnc2ccc(F)cc23)cc1`, for which the survival was 86% (inactive).

For `CCOc1cccc2cc(-c3cn4c(n3)sc3ccccc34)c(=O)oc12`, the survival was 64% (inactive).

For the molecule `COc1ccc(-c2c3c(=O)n(C)c(=O)n(C)c3c3c(-c4ccccc4)nc4ccccc4n23)cc1`, the survival is 64% (inactive).

Regarding `COc1ccc(OC)c(-c2cc(C(=O)NCc3ccc(Cl)cc3)no2)c1`, the survival was 85% (inactive).

`Cc1ccc(S(=O)(=O)CCC(=O)N2CCN(c3nc4c(C)c(Cl)ccc4s3)CC2)cc1`: the survival was 68% (inactive).

As for `COc1ccc2nc(SCC(O)c3cccc(Br)c3)[nH]c2c1` (centres undefined), the survival is 84% (inactive).

On to `Cc1ccc(NS(=O)(=O)c2ccc3nc(-c4ccccc4)[nH]c3c2)c(Br)c1`, for which the survival was 63% (inactive).

Take `CCCCN(C)CCNC(=O)Cn1ncc2c([nH]c3ccccc32)c1=O`: the survival is 0% (active).

For the molecule `Cc1ccccc1C(=O)Nc1ccc(C(=O)OCc2cc(=O)n3nc(C(C)C)sc3n2)cc1`, the survival is 65% (inactive).

For the molecule `Cc1ccc2c(=O)c(C(=O)c3cccc(Cl)c3)cn(CC(=O)NC3CCCCC3)c2n1`, the survival is 126% (inactive).

In the case of `CC(=O)Nc1cc(-n2cnnn2)ccc1C`, the survival was 98% (inactive).

Consider `Cc1ccccc1C(=O)NC1CCN(CC(=O)NC(C)(C)C)CC1`, for which the survival is 100% (inactive).

Consider `CCc1ccc(OC(C)C(=O)N2CCC(c3nc4ccccc4s3)CC2)cc1` (centres undefined), for which the survival was 35% (inactive).

`COc1ccc(NC(=O)c2c(NC(=O)c3ccc(Br)cc3)sc3c2CCCC3)cc1`: the survival was 157% (inactive).

As for `CCN1CCN(C(c2ccc(OC)cc2)c2c(O)cc(C)n(Cc3ccco3)c2=O)CC1` (centres undefined), the survival is 71% (inactive).

Turning to `Cc1cc(C(=O)O)c2c(=O)n(C)c(=O)n(C)c2n1`, the survival is 81% (inactive).

Take `CC(C)(C)OC(=O)N1CCC(c2c(C(=O)NCc3ccc4c(c3)OCO4)cnn2-c2ccccc2Cl)CC1`: the survival was 75% (inactive).

Regarding `CCOC(=O)c1c(C)[nH]c(C)c1S(=O)(=O)N1CCC(C(=O)NCc2cccc(C)c2)CC1`, the survival was 76% (inactive).

As for `CCOc1ccc2ncc3c(-c4cccc(OC)c4)nn(-c4ccccc4)c3c2c1`, the survival was 125% (inactive).

For the molecule `CCOc1ccccc1CNC(=O)Cn1c(-c2ccccc2)cc(C(C)=O)c1C`, the survival was 67% (inactive).

Consider `COc1ccc(F)cc1S(=O)(=O)Nc1cccc(-c2ccc(N3CCC(C)CC3)nn2)c1`, for which the survival was 129% (inactive).

Consider `COc1ccc(-c2nn(C)c3sc(C(=O)NCCN(C)C)cc23)cc1OC`, for which the survival is 82% (inactive).

With `O=C(CSc1ncc2c(n1)-c1cc(Cl)ccc1N(Cc1ccccc1)S2(=O)=O)NCCc1ccccc1`, the survival is 113% (inactive).

As for `CCOCCCn1c(SCC(=O)NCc2ccccc2)nc2c(sc3ccccc32)c1=O`, the survival was -6% (active).

In the case of `CC(Oc1ccc(F)cc1)C(=O)Nc1nc(-c2ccc(F)cc2)ns1` (centres undefined), the survival is -1% (active).

In the case of `CN(C)C(=O)c1ccc(S(=O)(=O)NCc2ccc(Cl)cc2)s1`, the survival is 123% (inactive).

For `COc1ccccc1CNC(=O)c1c[nH]c2ccc(S(=O)(=O)Nc3cc(C)cc(C)c3)cc2c1=O`, the survival was 67% (inactive).

Consider `CC(C)Oc1ccc(CNC(=O)c2cccc(NC(=O)N3CCSc4ncccc43)c2)cc1`, for which the survival is 79% (inactive).

Consider `Cc1cccc(CNC(=O)c2cnc3c(-c4cccc(C)c4)c(C)nn3c2C)c1`, for which the survival is -1% (active).

Consider `O=C1c2ccccc2C(=O)N1COc1cccc2cccnc12`, for which the survival is 101% (inactive).

Consider `COc1ccc(-c2[nH]ncc2C(=O)NCc2cccc(F)c2)cc1`, for which the survival is 78% (inactive).

Take `COc1cc(OC)c(NC(c2nnc(-c3ccccc3)o2)c2ccc(F)cc2Cl)cc1Cl` (centres undefined): the survival is 66% (inactive).

`Cc1nn(C)c(C)c1S(=O)(=O)N(CC(=O)NCCc1ccccc1)c1ccc(C(C)C)cc1`: the survival is 86% (inactive).

On to `O=C(Nc1cccc(F)c1)c1ccc2oc(=O)n(Cc3ccccc3)c2c1`, for which the survival is 81% (inactive).

As to `CCOC(=O)c1cnc2c(C)c(C)ccc2c1NCCCCCO`, the survival is 110% (inactive).

As for `COc1cccc(Cc2nc3ccccc3nc2SCC(=O)Nc2cc(OC)ccc2OC)c1`, the survival was 60% (inactive).

For the molecule `C=CCn1c(SC(C)C)nc2sc3c(c2c1=O)CCCC3`, the survival was 108% (inactive).

Turning to `Cc1nc(-c2ccc(C)c(N3CCN(C(=O)Nc4ccc(Br)cc4)CC3)c2)no1`, the survival is -1% (active).

In the case of `COc1ccc(OCC(=O)Nc2ccc(-c3nc4ncccc4o3)cc2)cc1`, the survival was 119% (inactive).

Consider `CCOc1cccc2c1N[C@@H](c1ccc(C(=O)O)cc1)[C@H]1CC=C[C@@H]21`, for which the survival was 78% (inactive).

Take `Cc1cccc(Cn2c(=O)n(CCc3ccccc3)c(=O)c3c(C)c(C)sc32)c1`: the survival was 90% (inactive).

For the molecule `O=C1CCSc2ccc(S(=O)(=O)Nc3ccc(Cl)c(C(F)(F)F)c3)cc2N1`, the survival is 81% (inactive).

`COc1ccc(NC(=O)c2ccco2)cc1NC(=O)c1ccc(C)c(C)c1`: the survival is 69% (inactive).

In the case of `COc1cc(CNC(=O)c2cnc3c(-c4cccc(C)c4)c(C)nn3c2C)cc(OC)c1OC`, the survival was 74% (inactive).

Turning to `CCOc1ccccc1CNC(=O)CN1C(=O)CCn2nc(-c3cn(C)c4ccccc34)cc21`, the survival was 87% (inactive).

In the case of `Cc1c(-c2cccc(NC(=O)Nc3ccc(Cl)cc3)c2)nc2ncccn12`, the survival is -4% (active).

As to `O=C1c2[nH]nc(-c3ccccc3O)c2C(c2ccc(Cl)cc2)N1Cc1ccco1` (centres undefined), the survival is -1% (active).

On to `CN(C(=O)c1cc2c(Cl)nc3ccccc3c2s1)c1cccc(C(F)(F)F)c1`, for which the survival was 80% (inactive).

For `CCN(C(=O)CSc1nc2ccccc2n1CC(=O)Nc1ccc(F)cc1F)c1ccccc1`, the survival was 73% (inactive).

Turning to `CC(=O)NCCNc1nc2c(-c3ccc(C)cc3)nnn2c2ccccc12`, the survival is 82% (inactive).

In the case of `CN(Cc1ccccc1)c1ccc(-c2nc(-c3ccccn3)no2)cc1[N+](=O)[O-]`, the survival was 67% (inactive).

In the case of `Fc1ccc(CNc2cc(-c3ccccc3)nc3nncn23)cc1`, the survival is 29% (inactive).

Regarding `Cc1ccc(Cl)cc1N1CCN(C(=O)c2c(C)oc3ncnc(N4CCOCC4)c23)CC1`, the survival is 69% (inactive).

Turning to `Cc1cccn2c(=O)cc(CSc3nnc(NC(=O)COc4ccc(F)cc4)s3)nc12`, the survival was -4% (active).

In the case of `CCCCN(C)CC(O)Cn1cc(/C=C/C(=O)c2ccc(Br)cc2)c2ccccc21` (centres undefined), the survival is 15% (active).

Turning to `COc1ccc(-c2c3c(=O)n(C)c(=O)n(C)c3c3n2-c2ccccc2NC3c2ccc(O)cc2O)cc1` (centres undefined), the survival is -8% (active).

Consider `CN(C)c1ccc(CNC(=O)C2CCN(c3nc4ccccc4[nH]3)CC2)cc1`, for which the survival is 45% (inactive).

As to `C#CCNc1nc(CC(C)C)nc2c1nnn2Cc1ccccc1`, the survival is 101% (inactive).

Consider `Cc1ccc(Cl)cc1N1CCN(C(c2ccc(F)cc2)c2nnc(-c3ccccc3)o2)CC1` (centres undefined), for which the survival is 50% (inactive).

Turning to `CNC(=O)Nc1ccc2nc(C)sc2c1`, the survival was 112% (inactive).

With `Cc1cn2c(=O)cc(COC(=O)c3ccc(NC(=O)COc4ccccc4F)cc3)nc2s1`, the survival is 85% (inactive).

In the case of `COc1ccc(OCC(=O)OCc2cc(=O)n3cc(C)sc3n2)cc1`, the survival is 1% (active).

With `N#C/C(=C\c1cc(Br)c(O)c(Br)c1)c1nc2ccccc2c(=O)[nH]1`, the survival is 94% (inactive).

For the molecule `N#Cc1ccccc1NC(=O)Cn1cnc2onc(-c3cccc(F)c3)c2c1=O`, the survival is 105% (inactive).

With `COc1ccc2c(c1)c1c(c(=O)n(CCc3ccccc3)c(=O)n1Cc1ccc(F)cc1)n2C`, the survival was 1% (active).

Consider `Cc1cc(Cl)ccc1NC(=O)CN1C(=O)CSc2ccc(S(=O)(=O)N(C)C)cc21`, for which the survival is 68% (inactive).

Take `CC(=O)c1ccc(N2CCN(C(=O)C3CCN(S(=O)(=O)c4c(C)noc4/C=C/c4ccc(C)cc4)CC3)CC2)cc1`: the survival is 127% (inactive).

Regarding `CCOc1ccc(S(=O)(=O)n2nc(C)c(S(=O)(=O)N3CCCCC3)c2C)cc1`, the survival is 67% (inactive).

In the case of `COc1ccc(CNC(=O)Cn2ncc3c([nH]c4ccccc43)c2=O)cc1`, the survival is 63% (inactive).

As to `CCCN(CCC)CCNC(=O)Cn1cc2c(n1)-c1c(oc(C(=O)N3CCCC3)c1C)CC2`, the survival was 106% (inactive).

With `O=C(NC1CCCCC1)c1cc2c(Cl)nc3ccccc3c2s1`, the survival was 77% (inactive).
